Data: PubChem BioAssay (NCATS)
Inconclusive results are not listed. Calls of active or inactive are those of the source. The call rests on the fitted dose curve; in most records, active means well fitted curve in the direction sought with a large enough effect; inconclusive means small, poorly fitted or top-dose-only effect, or another doubt; inactive means no such curve, though single readings can be large; an effect the other way counts as inactive or inconclusive.

What was measured:
[1] = qHTS assay for measurement of the activity of small molecule inhibitors on Zika virus induced Caspase-3 activity in human iPSC derived neural progenitor cells (hNPCs) (AID 1224857); further: % of control where 0% means no effect; nearly all actives have a fitted effect of over 65% in size
Procedure, shortened: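 Quantitative HTS format: human iPSC neural progenitors, 1 h compound pretreatment, ZIKV 2 FFU/cell for 6 h at 37 C. Percent inhibition derived from luminescent caspase-3/7 signal between uninfected and infected controls.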

[2] = qHTS assay for measurement of the activity of small molecule inhibitors on Zika virus induced Caspase-3 activity in human astrocytoma cells (AID 1224859);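 further: plate controls were ZIKV-infected untreated cells for no effect and uninfected cells for full effect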
Procedure, shortened: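 Readout is luminescence from Caspase-Glo 3/7 added after a 6 h ZIKV infection (2 FFU/cell) of compound-pretreated (1 h) SNB-19 cells; data expressed as % inhibition versus uninfected and infected wells.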

[3] = qHTS assay to identify small molecule inhibitors of chordoma cells - UCH-1 (AID 1259355); further: on the % scale 0 is the no-effect control and ±100 the full control effect; nearly all actives have a fitted effect of over 55% in size
Procedure, shortened: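 Luminescent ATP read-out (CellTiter-Glo, 30min at room temperature) measured viability of UCH-1 cells exposed for 48hr to test drugs at 15 concentrations, co-dosed with a five-agent combination of auranofin, camptothecin, doxorubicin, rubitecan and topotecan.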

[4] = qHTS assay to identify small molecule inhibitors of chordoma cells - UCH-2 (AID 1259356); further: series mostly up to about 46 µM; on the % scale 0 is the no-effect control and ±100 the full control effect

Measured: activity change, negative = inhibition

CC(=O)OC[C@H]1O[C@@](COC(C)=O)(O[C@H]2O[C@H](COC(C)=O)[C@@H](OC(C)=O)[C@H](OC(C)=O)[C@H]2OC(C)=O)[C@@H](OC(C)=O)[C@@H]1OC(C)=O
inactive: [1] | [2] | [3]

CC1CCc2cc(F)cc3c(=O)c(C(=O)O)cn1c23 (stereo not given)
inactive: [1] | [2] | [3]

COc1ccc(C(=O)N2CCN(CC(=O)N3CCOCC3)CC2)cc1
inactive: [1] | [2] | [3]

Cn1c([N+](=O)[O-])cnc1COC(N)=O
inactive: [1] | [2] | [3]

CCOC(=O)c1cccnc1
inactive: [1] | [2] | [3]

CCOC(=O)[C@H](CCc1ccccc1)N[C@@H](C)C(=O)N1Cc2cc(OC)c(OC)cc2C[C@H]1C(=O)O
inactive: [1] | [2] | [3]

O=C(O)Cc1cn(-c2ccccc2)nc1-c1ccc(Cl)cc1
inactive: [1] | [2] | [3]

CC(C)(C)NCC(O)COc1cccc2c1CCC(=O)N2 (stereo not given)
inactive: [1] | [2] | [3]

CCS(=O)(=O)CCn1c([N+](=O)[O-])cnc1C
inactive: [1] | [2] | [3]

Cn1cc(C(=O)[C@@H]2CCc3nc[nH]c3C2)c2ccccc21
inactive: [1] | [2] | [3]

CCCNC(C)C(=O)Nc1c(C)csc1C(=O)OC (stereo not given)
inactive: [1] | [2] | [3] | [4]

Cc1cc(O)cc(C)c1Cl
inactive: [1] | [2] | [3] | [4]

CC(=O)Nc1ccc(OCCOCCOc2ccc(NC(C)=O)cc2)cc1
inactive: [1] | [2] | [3]

COc1ccc(C(=O)NCc2ccc(OCCN(C)C)cc2)cc1OC
inactive: [1] | [2] | [3]

CCN(CC)CCOC(=O)C(c1ccccc1)c1ccccc1
inactive: [1] | [2] | [3]

NCC1CCC(C(=O)Oc2ccc(CCC(=O)O)cc2)CC1 (stereo not given)
inactive: [1] | [2] | [3]

C/C(=C(\CCO)SS/C(CCO)=C(\C)N(C=O)Cc1cnc(C)nc1N)N(C=O)Cc1cnc(C)nc1N
inactive: [1] | [2] | [3]

CC[C@]12CCCN3CCc4c(n(c5ccccc45)[C@@](O)(C(=O)OC)C1)[C@@H]32
inactive: [1] | [2] | [3]

CCCCCCCC(=O)OCC(O)CO (stereo not given)
inactive: [1] | [2] | [3]

CC1CCN(CCCC(=O)c2ccc(F)cc2)CC1
inactive: [1] | [2] | [3]

COc1ccc(Cc2cnc(N)nc2N)cc1OC
inactive: [1] | [2] | [3] | [4]

Cc1cc(OI)c(C(C)C)cc1-c1cc(C(C)C)c(OI)cc1C
inactive: [1] | [2] | [3]

NS(=O)(=O)c1ccc(C(=O)O)cc1
inactive: [1] | [2] | [3]

Cc1ccc2c(c1)c1c3n2CCNC3CCC1 (stereo not given)
inactive: [1] | [2] | [3]

O=C(O)c1ccc[n+]([O-])c1
inactive: [1] | [2] | [3]

CCCCCCCCCCCCCCCCC(C(=O)O)C(O)(CC(=O)O)C(=O)O (stereo not given)
inactive: [1] | [2] | [3]

COC(=O)N/N=C/c1c[n+]([O-])c2ccccc2[n+]1[O-]
inactive: [1] | [2] | [3]

CCCNC(C)(C)COC(=O)c1ccccc1
inactive: [1] | [2] | [3]

CC(=O)[C@@]1(O)CC[C@H]2[C@@H]3C[C@H](C)C4=CC(=O)C=C[C@]4(C)[C@@]3(F)[C@@H](O)C[C@@]21C
inactive: [1] | [2] | [3]

C[n+]1ccccc1/C=N/O
inactive: [1] | [2] | [3]

O=C(/C=C/c1ccccc1)OCc1ccccc1
inactive: [1] | [2] | [3]

CC(=O)N(CC(O)CN(C(C)=O)c1c(I)c(C(=O)NCC(O)CO)c(I)c(C(=O)NCC(O)CO)c1I)c1c(I)c(C(=O)NCC(O)CO)c(I)c(C(=O)NCC(O)CO)c1I (stereo not given)
inactive: [1] | [2] | [3]

CCCCCC(N)=O
inactive: [1] | [2] | [3] | [4]

Cc1c(C)c2c(c(C)c1OC(=O)c1cccnc1)CC[C@@](C)(CCC[C@H](C)CCC[C@H](C)CCCC(C)C)O2
inactive: [1] | [2] | [3]

O=C(O)c1ccc(OCCCOc2ccc(C(=O)O)cc2)cc1
inactive: [1] | [2] | [3]

N[C@@H](Cc1ccc(O)cc1)C(=O)O
inactive: [1] 4.45% [at 9.06 µM] | [2] -11% [at 9.06 µM] | [3]

O=C(OOC(=O)c1ccccc1)c1ccccc1
inactive: [1] | [2] | [3]

O=C(O)CCCCC1CCSS1 (stereo not given)
inactive: [1] | [2] | [3]

COc1ccc(-c2cc(=O)c3c(O)cc(O[C@@H]4O[C@H](CO[C@@H]5O[C@@H](C)[C@H](O)[C@@H](O)[C@H]5O)[C@@H](O)[C@H](O)[C@H]4O)cc3o2)cc1O
inactive: [1] | [2] | [3] | [4]

C[N+](C)(C)CC[N+]1(C)Cc2c(Cl)c(Cl)c(Cl)c(Cl)c2C1
inactive: [1] | [2] | [3] | [4]

O[C@@H]1CO[C@H]2[C@@H]1OC[C@@H]2O
inactive: [1] | [2] | [3] | [4]

COc1nccnc1NS(=O)(=O)c1ccc(N)cc1
inactive: [1] | [2] | [3] | [4]

O=C(O)c1cc(=O)c2ccccc2o1
inactive: [1] | [2] | [3] | [4]

O=C(O)Cc1ccc(CCNS(=O)(=O)c2ccc(Cl)cc2)cc1
inactive: [1] | [2] | [3] | [4]

OCCN1C[C@H](O)[C@@H](O)[C@H](O)[C@H]1CO
inactive: [1] | [2] | [3] | [4]

O=C(NCN1CCOCC1)c1cnccn1
inactive: [1] | [2] | [3] | [4]

O=C(NCC(O)CO)c1c(I)c(C(=O)NCC(O)CO)c(I)c(N(CCO)C(=O)CO)c1I (stereo not given)
inactive: [1] | [2] | [3] | [4]

FC(F)(F)C(Cl)Br (stereo not given)
inactive: [1] | [2] | [3] | [4]

NC(=O)c1ccc([N+](=O)[O-])cc1Cl
inactive: [1] | [2] | [3] | [4]

Cc1ncc(CO)c(CN)c1O
inactive: [1] | [2] | [3] | [4]

O=c1[nH]c(=O)c2ccccc2o1
inactive: [1] | [2] | [3] | [4]

NS(=O)(=O)c1ccc(NC(=O)CCC(=O)O)cc1
inactive: [1] | [2] | [3] | [4]

NC(N)=NS(=O)(=O)c1ccc(N)cc1
inactive: [1] | [2] | [3] | [4]

Cc1cccc(C)c1NC(=O)CC12CCCN1CCC2
inactive: [1] | [2] | [3] | [4]

CC(C)c1cc2c(cc1S(=O)(=O)O)[C@@]1(C)CCC[C@@](C)(C(=O)O)[C@@H]1CC2
inactive: [1] | [2] | [3] | [4]

O=C(O)/C=C/c1ccc(Cn2ccnc2)cc1
inactive: [1] | [2] | [3] | [4]

NNc1nnc(NN)c2ccccc12
inactive: [1] | [2] | [3] | [4]

O=C(CN1CCNCC1)NC1CCCCC1
inactive: [1] | [2] | [3] | [4]

Cc1ccsc1C(=CCCN1CCC[C@@H](C(=O)O)C1)c1sccc1C
inactive: [1] | [2] | [3] | [4]

C/C=C1\[C@H]2C=C(C)C[C@]1(N)c1ccc(=O)[nH]c1C2
inactive: [1] | [2] | [3] | [4]

CN1C(=O)CC(c2ccccc2)C1=O (stereo not given)
inactive: [1] | [2] | [3] | [4]

CCCCOC(=O)c1ccc(N)cc1
inactive: [1] | [2] | [3] | [4]

COC(=O)c1cccnc1
inactive: [1] | [2] | [3] | [4]

CN(C(=O)c1c(O)c2ccccc2n(C)c1=O)c1ccccc1
inactive: [1] | [2] | [3] | [4]

CC(CN(C)C)C(C)(O)Cc1ccc(Cl)cc1 (stereo not given)
inactive: [1] | [2] | [3] | [4]

CC(N)CCCC(C)(C)O (stereo not given)
inactive: [1] | [2] | [3] | [4]

OC(CCN1CCCC1)(c1ccccc1)C1CCCCC1 (stereo not given)
inactive: [1] | [2] | [3] | [4]

OCC(O)CS (stereo not given)
inactive: [1] | [2] | [3] | [4]

CC1(C)S[C@@H]2[C@H](NC(=O)C(C(=O)O)c3ccccc3)C(=O)N2[C@H]1C(=O)O (stereo not given in full)
inactive: [1] | [2] | [3] | [4]

Cc1cc(C)c(NC(=O)CN(CC(=O)O)CC(=O)O)c(C)c1Br
inactive: [1] | [2] | [3] | [4]

CCN[C@H]1CN(CCCOC)S(=O)(=O)c2sc(S(N)(=O)=O)cc21
inactive: [1] | [2] | [3] | [4]

CCOc1cc(NC(C)=O)ccc1C(=O)OC
inactive: [1] | [2] | [3] | [4]

CN1C[C@@H]2C[C@H]1CN2c1cc2c(cc1F)c(=O)c(C(=O)O)cn2C1CC1
inactive: [1] | [2] | [3] | [4]

CCCCC1(COC(=O)CCC(=O)O)C(=O)N(c2ccccc2)N(c2ccccc2)C1=O
inactive: [1] | [2] | [3] | [4]

CC(=O)SC[C@@H](Cc1ccccc1)C(=O)NCC(=O)OCc1ccccc1
inactive: [1] | [2] | [3] | [4]

O=C(Cn1ccnc1[N+](=O)[O-])NCc1ccccc1
inactive: [1] | [2] | [3] | [4]

CC(CSC(=O)c1ccccc1)C(=O)N1C[C@@H](Sc2ccccc2)C[C@H]1C(=O)O (stereo not given in full)
inactive: [1] | [2] | [3] | [4]

C[C@@H]1O[C@@H](OC[C@H]2O[C@@H](Oc3c(-c4ccc(O)c(O)c4)oc4cc(O)cc(O)c4c3=O)[C@H](O)[C@@H](O)[C@@H]2O)[C@H](O)[C@H](O)[C@H]1O
inactive: [1] | [2] | [3] | [4]

OCc1ccc(Cl)cc1Cl
inactive: [1] | [2] | [3] | [4]

CC1(C)S[C@@H]2[C@H](N=CN3CCCCCC3)C(=O)N2[C@H]1C(=O)O
inactive: [1] | [2] | [3] | [4]

Nc1ncnc2c1ncn2[C@@H]1O[C@H](COP(=O)(O)O)[C@@H](O)[C@H]1O
inactive: [1] | [2] | [3] | [4]
